Only some compounds are listed: those with a hit (about 2.3% of all), similar ones and a draw of the others.
USP1-UAF1 inh: inhibitors of human USP1/UAF1 deubiquitinase. Potency, µM (doses to about 57.1 µM), without a hit: at the top dose activity change, negative = inhibition, most hits filed as inhibitors. AID 743255. 390,000 compounds, 0.23% hits. recombinant USP1/UAF1, Ub-Rhodamine cleavage fluorescence; further: potency means the concentration at half of the fitted maximal effect; nearly all actives have a fitted effect of over 60% in size
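USP1/UAF1 complex at 1 nM was preincubated with compound for 15 min at room temperature, then Ub-Rho substrate (150nM final) was added. Fluorescence (480/540 nm) was read kinetically, 6 reads every 60 seconds.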
Tau fibril FP: blocks human tau fibril formation measured by polarization | P10636 | K18 P301L tau heparin fibrillization, Alexa594 FP, 6 h | Potency, µM (highest dose often 57.7 µM), without a hit: at the top dose activity, negative = inhibition, most hits filed as inhibitors | 280,000 compounds, 0.39% hits | AID 1468; further: potency means the concentration at half of the fitted maximal effect; nearly all actives have a fitted effect of over 55% in size
Target sequence (P10636 561-689 P618L limits assumed): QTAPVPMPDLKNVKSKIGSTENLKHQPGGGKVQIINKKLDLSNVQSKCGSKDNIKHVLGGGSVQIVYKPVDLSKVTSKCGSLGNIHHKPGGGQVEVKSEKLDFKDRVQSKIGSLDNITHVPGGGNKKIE
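Human K18 P301L fragment (15 uM unlabeled plus 0.24 uM Alexa 594-labeled) in 100 mM sodium acetate pH 7 with compound, aggregation induced by 20 uM heparin for 6 hr at 37 C. ThT (30 uM) added for 1 hr, then Alexa 594 FP read.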
Coupling enz: inhibits coupling enzyme system, counter-screen for aldolase hits; coupling enzyme system counterscreen, AmpLite Red fluorescence; activity change, negative = inhibition, % at 58.2 µM, hits read low; 290,000 compounds, 0.67% hits; in the data active means activity change below about -30%
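Counterscreen of the coupled detection system alone, without aldolase: glyceraldehyde-3-phosphate coupling enzymes plus AmpLite Red readout. Compounds at 57.5 uM final, 10 min RT preincubation, 20 min RT reaction, fluorescence 525/598 nm.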
Tau ThT inhib: tau fibrillization inhibition (ThT binding). P10636. recombinant tau K18 P301L, heparin-induced fibrillization, ThT fluorescence. Potency, µM (highest dose often 57.4 µM), inactives show top-dose activity, negative = inhibition, actives largely listed as inhibitors. 270,000 compounds, 2.1% hits; further: potency means the concentration at half of the fitted maximal effect; nearly all actives have a fitted effect of over 55% in size
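Aggregation was driven by heparin (20 uM final) acting on recombinant tau […] bearing P301L in 100 mM sodium acetate pH 7; fibrils were detected with Thioflavin T.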
Tau fluor cs: counter-screen for tau fibril formation inhibitors; 280,000 compounds, 0.93% hits; Potency, µM (titrated, usually from 57.7 µM), for inactives: at the top dose activity change, negative = decrease; tau K18 P301L Alexa594 fluorescence, heparin fibrillization; AID 1463; further: potency means the concentration at half of the fitted maximal effect; nearly all actives have a fitted effect of over 55% in size
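Human tau K18 P301L (15 uM unlabeled, 0.24 uM Alexa 594-labeled) in 100 mM sodium acetate pH 7 with 20 uM heparin, 6 hr at 37 C. ThT 30 uM added, 1 hr ambient; Alexa 594 FP and total fluorescence read at 555/632 nm.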
The depositor's hits bear a star; ? = inconclusive; . = no result given; ! = a repeat was not active; [ ] = dose if it differs, or a comment. Unless noted, the call rests on the fitted dose curve; in most records, active means well fitted curve in the direction sought with a large enough effect; inconclusive means small, poorly fitted or top-dose-only effect, or another doubt; inactive means no such curve, though single readings can be large; an effect the other way counts as inactive or inconclusive. On the % scale 0 is the no-effect control and ±100 the full control effect.

SMILES	USP1-UAF1 inh	Tau fibril FP	Coupling enz	Tau ThT inhib	Tau fluor cs
COc1ccc2c(c1)cc(CNc1ccc(OC)c(OC)c1)c(=O)n2CC(=O)Nc1ccccc1C	?	8%	.	?	?
CCN1CCN(C(=O)Cn2ncc3c4ccccc4n(Cc4ccccc4)c3c2=O)CC1	?	0%	.	5%	1%
CC(C)c1ccc(NS(=O)(=O)c2ccc3[nH]cc(C(=O)NC4CCCCC4)c(=O)c3c2)cc1	-26%	3.5µM*	.	?	?
COCCNC(=O)CN(C(=O)CCC(=O)Nc1ccccn1)c1cc(C)ccc1C	5%	.	3	.	.
C/C(=N\NC(=O)CNc1cccc2ccccc12)c1ccccc1	-22%	9%	-1	1%	-10%
O=C1C(=C(c2ccccc2)c2ccccc2)Nc2ccccc21	-17%	-11%	-2	16µM*	?
CCOC(=O)N1CCN(c2ncnc3c2[nH]c2ccc(OC)cc23)CC1	-4%	3%	-2	8.9µM*	-29%
O=c1[nH]c(/C=C/c2ccc([N+](=O)[O-])cc2)c([N+](=O)[O-])c(=O)[nH]1	?	.	6	.	.
Cc1cc(=O)[nH]c(N/N=C/C2=C(N3CCOCC3)C(=C\c3ccc(Cl)cc3)/CC2)n1	-24%	2%	1	22µM*	-14%
CN1C=C/C(=C\c2cc[n+](C)c3ccccc23)c2ccccc21	-22%	?	-62*	14µM*	?
CC(=O)Oc1ccc(C(=C2CCCCC2)c2ccc(OC(C)=O)cc2)cc1	.	.	-1	.	.
CCN1CCN(C(=O)Nc2cc(Cl)ccc2OC)CC1	-5%	0%	-1	-2%	-3%
c1ccc(-c2ccc(-c3ccncn3)cc2)cc1	-27%	.	.	.	.
O=[N+]([O-])c1cccc(/C([O-])=C(/C(=S)Nc2cccc3ccccc23)[n+]2ccccc2)c1	-22%	1%	-42*	12%	12%
COc1ccc(-c2cc(-c3cc(OC)ccc3O)[nH]n2)cc1	-15%	0%	-2	?	16µM*[quencher]
COc1ccc(C2=CC3=C(Br)C(=O)C(C)(O)C(=O)C3=CO2)cc1 (centres undefined)	35µM*	?	-3	18µM*!	?
[O-][N+]1=c2ccc(Nc3ccccc3)cc2=NC12CCCCC2	?	?	-50*	7.1µM*	?
Cc1csc(Nc2cccc3ccccc23)n1	3%	0%	-6	?	-20%
O=C(N/N=C/C1=C(N2CCOCC2)C(=C\c2ccccc2)/CC1)Nc1ccccc1	-23%	0%	0	?	-19%
Nc1ccc(N2CCCCC2)c2nonc12	4.5µM*	?	-53*	8.9µM*	?
COc1ccccc1N1CCN(S(=O)(=O)c2ccc([N+](=O)[O-])cc2)CC1	-7%	.	.	.	.
Fc1ccc(Nc2c(-c3c[nH]c4ccccc34)nc3ccccn23)cc1	?	-5%	.	-11%	7.1µM*[quencher]
COc1ccc2[nH]c(-c3ccc(F)cc3F)cc(=O)c2c1	.	0%[81.3 µM]	1	2%[81.4 µM]	1%[81.3 µM]
C/C(Cn1nnc([N+](=O)[O-])n1)=N\NC(=O)c1ccncc1	-8%	-3%	-40*	-9%	-2%
CC(=O)C1=C(C)OC(N)=C(C#N)C1c1cccc2ccccc12 (centres undefined)	-15%	?	-34*	?	-26%
SMILES	USP1-UAF1 inh	Tau fibril FP	Coupling enz	Tau ThT inhib	Tau fluor cs
COc1cccc(NC(=O)Nc2cc(-c3cn4cccnc4n3)ccc2C)c1	-25%	?	.	-8%	-13%
CC1CC(C)CN(C(=O)c2ccc3c(c2NCCO)C(=O)c2ccccc2C3=O)C1 (centres undefined)	-26%	10%	-2	18µM*	?
O=S(=O)(Nc1ccc(Br)cc1F)c1ccc2nc(-c3ccccc3)[nH]c2c1	-16%	14µM*	.	?	-14%
COc1cc(SC#N)ccc1N=Cc1c(C)[nH]n(-c2cccc3ccccc23)c1=O	-20%	?	1	7.9µM*	-17%
CCn1c(O)c(/C=N/N=C2CCCCC2)c2cc(C3=NNC(=O)CC3)ccc21	-6%	-4%	-35*	10µM*	-28%
Cc1ccc(NC(=O)NCC2CCN(Cc3cccc(Cl)c3)CC2)cc1Cl	-21%	28µM*	1	-7%	?
Cc1ccccc1-c1cc(N2CCN(C)CC2)ncn1	.	.	4	.	.
O=C(Nc1nc2ccc(Cl)cc2s1)c1ccc(N2CCCCC2)c([N+](=O)[O-])c1	-9%	-19%	0	1.3µM*	-15%
S=C(Nc1cccc(Cl)c1)NC1CCCCC1	-24%	-6%	0	-10%	-23%
COC(=O)c1ccccc1Nc1ccccc1	-21%	?	0	-5%	-11%
CCOc1cc(/C=N/Nc2nc(-c3cccc(S(=O)(=O)N4CCCC4)c3)cs2)ccc1O	-20%	14%	0	?	10µM*[quencher]
Nc1nc(-c2nn(Cc3ccccc3F)c3ncccc23)ncc1C1CC1	.	.	0	.	.
COc1cccc(OC)c1-c1cc(C(=O)NC2(C(=O)O)C3CC4CC(C3)CC2C4)nn1-c1ccc(C(=O)N(C)CCCN(C)C)cc1C(C)C (centres undefined)	.	.	8	.	.
C=CCn1c(N)c(C(=O)Nc2ccc(C)c(C)c2)c2nc3ccccc3nc21	-17%	-15%	5	-4%	?
O=C1C(=O)c2c(C(=O)c3ccccc3)coc2-c2ccccc21	-9%	7.9µM*	-80*	2.5µM*	?
O=C(NC1CCCC1)c1ccc2c(c1)N(Cc1c(F)cccc1Cl)C(=O)c1ccccc1S2	-26%	-12%	.	-2%	-7%
CCC1c2ccc(C)n2CCN1C(=O)Nc1cc(Cl)ccc1OC (centres undefined)	-22%	?	2	22µM*	-28%
O=C(NCc1ccc(OC(F)(F)F)cc1)c1cccc2c1C(=O)c1ccc(N3CCCCC3)cc1S2(=O)=O	25µM*	.	.	.	.
Cc1ccc(-n2nnnc2C(Cl)c2nnnn2-c2ccc(C)cc2)cc1	-23%	?	0	20µM*	-17%
CC1(CN2CCCC2)CCC(NC(=O)C(c2ccccc2)c2ccccc2)C(C)(C)O1 (centres undefined)	-24%	.	.	.	.
CN1C2C=C3C(C#N)=C(N)C(C#N)(C#N)[C@@H](c4cccs4)C3C1CC2 (some centres undefined)	-11%	?	-20	20µM*	-14%
CCOCCCNC(=O)Nc1cc(C(=O)NCc2ccc(C(C)C)cc2)ccc1N1CCCC1	?	6%	.	-14%	-15%
CC(=O)Nc1sc(NC(=O)c2ccc(Cl)cc2)nc1-c1cccs1	-18%	0%	0	?	-25%
CC(C)COC(=O)/C(C#N)=C\c1ccc(-c2ccccc2Cl)o1	-18%	5%	.	?	-24%
COc1ccc(C2CC(=O)c3cc(-c4nc(-c5cccc([N+](=O)[O-])c5)cs4)c(=O)n(-c4ccc(C)c(C)c4)c3C2)cc1 (centres undefined)	11%	-4%	.	-1%	?
COC(=O)c1c(NC(=O)C(Cl)Cl)sc2c1C(C(=O)OC)CC2 (centres undefined)	-2%	3%	4	?	-26%

Bioassay records from PubChem BioAssay.
